{"source": "PubChem BioAssay (NCI)", "note": "Compounds without any hit were thinned out: in the full panel of roughly 83,000, 20% have a hit.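 The endpoint reported here, percent growth, reads 100 for growth as untreated, 0 for no net growth and -100 for all cells dead.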 Active and inactive are the calls of the source."}
{"test_system": "IGROV1 ovarian", "test": "NCI-60 one-dose screen, 48 h (100 = growth as untreated, 0 = no growth, -100 = all killed)", "conditions": "10 µM unless noted", "procedure": "Growth inhibition of the IGROV1 human tumor cell line is measured as a screen for anti-cancer activity. Cells are grown in 96 well plates and exposed to the test compound for 48 hours. Compounds are tested at a single concentration, which is 10^-5 M for most compounds. The reported endpoint is percent growth (GI% or GIPRCNT), where numbers from 0 - 100% represent growth inhibition, and numbers from -100% - 0 represent cell death. For example, a value of 40 represents 60% growth inhibition. A value of 0 means no net growth occurred over the course of the experiment. A value of -40 indicates 40% of cells at the beginning of the experiment died by the end of the experiment. A value of -100 means all cells are dead at the end of the experiment.\nNCI-60 Human Tumor Cell Lines Screen was performed using the standard one-dose NCI protocol, which is described in more detail at https://dtp.cancer.gov/discovery_development/nci-60/default.htm.\nCompounds with GIPRCNT values below 10 were considered active. Activity score was based on GIPRCNT using the following formula: […]\nScore is 0 for GIPRCNT values of 100 or above, 50 for GIPRCNT values of 0, and 100 for GIPRCNT values of -100."}
{"smiles": "CCc1ccc(Nc2cc(C)c3ccc(O)cc3n2)cc1", "growth": "53.8% (inactive)"}
{"smiles": "F", "growth": "53.5% [6.87 mM] (inactive)"}
{"smiles": "O=C1c2ccccc2C2N1CCC1CCc3ccccc3N12", "note": "(stereo not given)", "growth": "99.8% (inactive)"}
{"smiles": "CC1(C)CC[C@]2(C(=O)N3CCNCC3)CC[C@]3(C)C(=CC[C@@H]4[C@@]5(C)CCC(=O)C(C)(C)[C@@H]5CC[C@]43C)[C@@H]2C1", "growth": "113% (inactive)"}
{"smiles": "Clc1cn2cc(-c3ccc(Cl)c(Cl)c3Cl)nc2s1", "growth": "55.7% (inactive)"}
{"smiles": "COc1ccc(-c2oc(=O)ccc2-c2cc(OC)c(OC)c(OC)c2)cc1F", "growth": "80.4% (inactive)"}
{"smiles": "CCN(C(=O)Nc1cccc2ccccc12)c1ccccc1", "growth": "90.4% (inactive)"}
{"smiles": "CCC1CCc2nc3sc(C(=O)Nc4cccc(F)c4)c(N)c3cc2C1", "note": "(stereo not given)", "growth": "89.2% (inactive)"}
{"smiles": "NC(N)=N/N=C/c1ccccc1", "growth": "108% (inactive)"}
{"smiles": "Cn1nc(C(F)(F)F)cc1-c1c[nH]c(OCc2ccc(Cl)cc2)c(-c2ccc(Cl)c(C(F)(F)F)c2)c1=O", "growth": "24.1% (inactive)"}
{"smiles": "CCCNC(=S)N/N=C(\\C)c1ccccn1", "growth": "9.27% (active)"}
{"smiles": "CNC(=O)c1cc(Oc2ccc(NC(=O)c3nc(S(C)(=O)=O)sc3-c3ccc(F)cc3)cc2)ccn1", "growth": "100% (inactive)"}
{"smiles": "COc1ccc2cc(-c3nc(C)c(C(C)=O)c(-c4ccc(C)cc4)n3)ccc2c1", "growth": "101% (inactive)"}
{"smiles": "CN1CCN(Cc2ccc(NC(=O)c3cncc(C#Cc4cnc5cccnn45)c3)cc2C(F)(F)F)CC1", "growth": "5.12% (active)"}
{"smiles": "COc1ccc(NC(=O)c2ccc(C(F)(F)F)nc2Nc2ccc(Cl)cc2C)cc1Cl", "growth": "27% (inactive)"}
{"smiles": "COc1cc(C2CC(c3ccc(Cl)cc3)=NN2C=O)ccc1OS(=O)(=O)c1ccc(C)cc1", "note": "(stereo not given)", "growth": "94.4% (inactive)"}
{"smiles": "O=C(Cc1ccc(Nc2ccnc(C(F)(F)F)c2)cc1)N/N=C/c1ccccc1O", "growth": "18.8% (inactive)"}
{"smiles": "CCOC(C)(c1ccc(Cl)cc1)C1CCNCC1", "note": "(stereo not given)", "growth": "115% (inactive)"}
{"smiles": "COC(=O)/C=C/c1cc(OC(C)=O)c2c(c1)[C@@H](C(=O)OC)[C@H](c1ccc(OC(C)=O)c(OC(C)=O)c1)O2", "growth": "12.2% (inactive)"}
{"smiles": "COc1c(B(O)O)cccc1-c1nc2c(F)cc3n[nH]c(C)c3c2c2c1CCCC2", "growth": "16.3% (inactive)"}
{"smiles": "CCCCCCCCCCCCCCCCCC1=NC(C)(C)CN1C(C)(C)CO", "growth": "-83.8% (active)"}
{"smiles": "COC(=O)C1(C)COP(=O)(NC23CC4CC(CC(C4)C2)C3)OC1", "note": "(stereo not given)", "growth": "106% (inactive)"}
{"smiles": "COc1ccc(-c2nc(-c3cc(OC)cc(OC)c3)[nH]c2-c2ccc(OC)cc2)cc1", "growth": "71.7% (inactive)"}
{"smiles": "Cc1cc(C)cc(NC(=O)Cn2nncc2CN2C(=O)CSC2=O)c1", "growth": "110% (inactive)"}
{"smiles": "FC(F)(F)c1ccc(/C=N/Nc2nnc3n2N=C(c2ccc(Cl)cc2)CS3)cc1", "growth": "49.2% (inactive)"}
{"smiles": "O=C(CI)NCCNc1cccc2c(S(=O)(=O)O)cccc12", "growth": "97.6% (inactive)"}
{"smiles": "CN(C)c1ccc(N2Cc3ccccc3OC3=C2C(=O)c2c(O)ccc(O)c2C3=O)cn1", "growth": "-63.3% (active)"}
{"smiles": "COc1cc(C2Nc3ccccc3S2)cc(CN2CCOCC2)c1O", "note": "(stereo not given)", "growth": "39% (inactive)"}
{"smiles": "CC1(C)C(N(O)C(=O)Nc2ccc(Cl)cc2)N(c2ccc(Cl)cc2)C(=O)N1CC(=O)N/N=C/C=C/c1ccc([N+](=O)[O-])o1", "note": "(stereo not given)", "growth": "-5.58% (active)"}
{"smiles": "O=C1OCC2=C1C(c1ccc(Cl)c(Cl)c1)c1cc3c(cc1N2CCO)CCC3", "note": "(stereo not given)", "growth": "30.1% (inactive)"}
{"smiles": "CN(C)CCOc1nc2c3ccncc3cc(-c3cccc(Cl)c3)c2c2cnccc12", "growth": "28.9% (inactive)"}
{"smiles": "CC1=C(O)C(=O)C(c2c(C)cc(C)c(Br)c2C)=C(O)C1=O", "growth": "46.3% (inactive)"}
{"smiles": "CCCCn1cnc(-c2cc(-c3ccccc3)cc(C(F)(F)F)c2)n1", "growth": "103% (inactive)"}
{"smiles": "Fc1ccc(-c2ccnc3nc(-c4ccncc4)nn23)cc1", "growth": "104% (inactive)"}
{"smiles": "O=C1c2ccccc2C(=O)c2c1oc1ccc3ccccc3c21", "growth": "80.2% (inactive)"}
{"smiles": "CCOC(=O)C1=C(C)NC(SCc2nnc(-c3ccc(Cl)cc3)o2)=NC1c1ccc(Br)cc1", "note": "(stereo not given)", "growth": "65.5% (inactive)"}
{"smiles": "c1ccc(C(CC2=NCCCN2)c2ccccc2)cc1", "growth": "108% (inactive)"}
{"smiles": "COC1=CC(c2ccc[nH]2)=N/C1=C\\c1[nH]c(C)c(C(=O)CCCCCCCCC(=O)O[C@H]2CC[C@H]3C4CCc5cc(O)ccc5C4CC[C@]23C)c1C", "note": "(stereo not given in full)", "growth": "22.7% (inactive)"}
{"smiles": "CCCCN(CCCC)CCC(O)c1cc2ccc(C(F)(F)F)cc2c2cc(C(F)(F)F)ccc12", "note": "(stereo not given)", "growth": "40.3% (inactive)"}
{"smiles": "COc1ccc(/C=C2\\Cc3c(Br)cccc3C2=O)c(OC)c1", "growth": "74.1% (inactive)"}
